Source: the supplement of paper PMC8728848
Only a selection was taken, and the strongest signals are over-represented in it overall.

Legend:
Experiment in all cases: glycan array binding signal (z-score within array); higher = stronger binding
Conditions in all cases: glycan notation: IUPAC condensed, linker removed
[1] = biological target: Gal6S(b1-3)GlcNAc
Procedure, shortened: (§1)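 Columns mapping to the same glycan were averaged after glycan names were converted to IUPAC-condensed notation. The data come from 3228 arrays in the Consortium for Functional Glycomics database, limited to those with an available protein sequence. Binding is reported as a within-array Z-score averaged across arrays of one protein sequence and across linkers.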

[2] = biological target: GalNAc(b1-4)GlcNAc
Procedure, shortened: as §1

[3] = biological target: Glc(b1-4)Glc
Procedure, shortened: as §1

[4] = biological target: Glc(b1-6)Glc
Procedure, shortened: as §1

[5] = biological target: Man(a1-2)Man(a1-3)[Man(a1-2)Man(a1-6)]Man
Procedure, shortened: as §1

[6] = biological target: Man(a1-2)Man(a1-6)[Man(a1-3)]Man(a1-6)[Man(a1-2)Man(a1-2)Man(a1-3)]Man(b1-4)GlcNAc(b1-4)GlcNAc
Procedure, shortened: as §1

[7] = biological target: Neu5Ac(a2-3)Gal(b1-3)GalNAc(b1-4)[Neu5Ac(a2-3)]Gal(b1-4)Glc
Procedure, shortened: as §1

[8] = biological target: Neu5Ac(a2-3)Gal(b1-3)GlcNAc
Procedure, shortened: as §1

[9] = biological target: Neu5Ac(a2-3)Gal(b1-3)[Neu5Ac(a2-6)]GalNAc
Procedure, shortened: as §1

[10] = biological target: Neu5Ac(a2-3)Gal(b1-4)GlcNAc(b1-3)Gal(b1-4)[Fuc(a1-3)]GlcNAc
Procedure, shortened: as §1

[11] = biological target: Neu5Ac(a2-3)Gal(b1-4)[Fuc(a1-3)]GlcNAc(b1-3)Gal
Procedure, shortened: as §1

[12] = biological target: Neu5Ac(a2-3)Gal(b1-4)[Fuc(a1-3)]GlcNAc(b1-3)Gal(b1-4)[Fuc(a1-3)]GlcNAc(b1-3)Gal(b1-4)[Fuc(a1-3)]GlcNAc
Procedure, shortened: as §1

[13] = biological target: Neu5Ac(a2-3)Gal6S(b1-4)[Fuc(a1-3)]GlcNAc
Procedure, shortened: as §1

[14] = biological target: Neu5Ac(a2-3)[Neu5Ac(a2-6)]GalNAc
Procedure, shortened: as §1

[15] = biological target: Neu5Ac(a2-8)Neu5Ac(a2-3)[GalNAc(b1-4)]Gal(b1-4)Glc
Procedure, shortened: as §1

B1: CCL1 (Coprinopsis cinerea) (protein)
chain: MDTQAKPPAGRYVIYNRVLSPNGEKLALTYPGYQREALTLTPLHHSANQIWILNNWDATTSSLTPETARNTQVGWGSGNVPIVLPPGNYVWTLASSAGGYIIQDGGKTVYWNAGEAVANTKVSIGGDNGLQARWIFERV
Question: For B1, which “glycan array binding signal (z-score)” value [1] is on record?
Answer: -0.152

Question: And the “glycan array binding signal (z-score)” value [2]?
Answer: -0.159

Question: What about the “glycan array binding signal (z-score)” value [3] of the same binder?
Answer: -0.115

Question: What about the “glycan array binding signal (z-score)” value [4] of the same binder?
Answer: -0.128

Question: And the “glycan array binding signal (z-score)” value [5]?
Answer: -0.124

Question: And the “glycan array binding signal (z-score)” value [6]?
Answer: -0.138

Question: And the “glycan array binding signal (z-score)” value [7]?
Answer: -0.132

Question: What about the “glycan array binding signal (z-score)” value [8] of the same binder?
Answer: -0.117

Question: And the “glycan array binding signal (z-score)” value [9]?
Answer: 1.63

Question: What about the “glycan array binding signal (z-score)” value [10] of the same binder?
Answer: -0.148

Question: What about the “glycan array binding signal (z-score)” value [11] of the same binder?
Answer: 3.29

Question: And the “glycan array binding signal (z-score)” value [12]?
Answer: 1.58

Question: What about the “glycan array binding signal (z-score)” value [13] of the same binder?
Answer: 1.5

Question: And the “glycan array binding signal (z-score)” value [14]?
Answer: -0.149

Question: And the “glycan array binding signal (z-score)” value [15]?
Answer: -0.127
